{"source": "PubChem BioAssay AID1422", "about": "(Emory University Molecular Libraries Screening Center, 2008)", "note": "“And” between values parts separate entries of the source, which are not always exact repeats. Equal values may be shown once. Out of some 260,000 compounds screened, about 1,300 (0.5%) were called active.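 How the source made its calls: active means percent inhibition above 40 after rounding to a whole number; inactive means the rest.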 The list comes from a sample in which actives are over-represented; it also holds similar structures and randomly drawn compounds. Some compounds were tested as several samples or in several runs, with calls that do not always agree."}
{"biological_target": "Prostaglandin E2 receptor EP2 subtype (Homo sapiens) (UniProt P43116)", "sequence (P43116 whole entry, looked up)": "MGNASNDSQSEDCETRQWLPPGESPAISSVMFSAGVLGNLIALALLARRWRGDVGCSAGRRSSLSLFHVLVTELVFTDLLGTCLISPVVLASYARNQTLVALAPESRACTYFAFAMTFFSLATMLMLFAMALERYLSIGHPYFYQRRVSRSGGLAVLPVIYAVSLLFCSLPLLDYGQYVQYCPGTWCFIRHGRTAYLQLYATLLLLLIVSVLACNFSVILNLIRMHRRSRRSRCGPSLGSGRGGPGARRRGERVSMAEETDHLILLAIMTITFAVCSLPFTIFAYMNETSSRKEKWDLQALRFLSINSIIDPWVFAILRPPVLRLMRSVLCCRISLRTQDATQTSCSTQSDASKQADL", "assay": "human EP2 receptor antagonists, primary screen, TR-FRET cAMP, C6 glioma cells (AID 1422);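 further: rat C6 glioma host cells with rolipram phosphodiesterase inhibitor present; the protocol text gives 20 µM as final concentration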", "conditions": "C6 glioma cells expressing human EP2, cAMP TR-FRET; at 25 µM; stronger effect = higher value; cells stimulated with saturating PGE2"}
{"compound": "CC(C)OCCCNC(=O)c1cc(Sc2ccc(F)cc2)nc2ccccc12", "inhibition": "8.64% (inactive)"}
{"compound": "CCC(c1nnnn1C(C)(C)C)N(Cc1ccccc1)Cc1cc2ccc(C)cc2[nH]c1=O", "note": "(configuration not stated)", "inhibition": "5.18% (inactive)"}
{"compound": "O=C(CSc1nnc(-c2ccccc2)o1)N1CCOCC1", "inhibition": "8.71% (inactive)"}
{"compound": "CCc1cccc2cc3c(N)c(C(=O)Nc4cc(OC)ccc4OC)sc3nc12", "inhibition": "5.34% (inactive)"}
{"compound": "COc1ccccc1OCCNCC(O)COc1cccc2[nH]c3ccccc3c12", "note": "(configuration not stated)", "inhibition": "15.7% (inactive) and 44.9% (active)"}
{"compound": "CC(C)(C)NCC(O)COc1cccc2[nH]c(=O)[nH]c12", "note": "(configuration not stated)", "inhibition": "13.5% (inactive) and 12.7% (inactive)"}
{"compound": "c1ccc2c(c1)OCC(CNc1ncnc3nc[nH]c13)O2", "note": "(configuration not stated)", "inhibition": "10.3% (inactive)"}
{"compound": "COc1ccc(C2(O)CCN(CCN3CCCCC3)CC2)c(OC)c1", "inhibition": "12.5% (inactive)"}
{"compound": "COc1ccccc1/C=N\\Nc1cc(C)nc(-n2nc(C)cc2C)n1", "inhibition": "3.92% (inactive)"}
{"compound": "Cc1cccc2cc(CN(Cc3cccs3)C(=O)Nc3ccc(Cl)cc3)c(=O)[nH]c12", "inhibition": "6.58% (inactive)"}
{"compound": "CCCC(=O)C1CCN(Cc2ccccc2)CC1", "inhibition": "13% (inactive)"}
{"compound": "Clc1ccc(Nc2nc3nonc3n3nnnc23)cc1", "inhibition": "91.1% (active)"}
{"compound": "Cc1cc2c(cc1C)NC1=C(N2)O[C@H](c2c[nH]c3ccc(COc4ccccc4)cc23)C1=O", "inhibition": "56.3% (active)"}
{"compound": "CCN1CCN(C(=O)c2sc3ccccc3c2Cl)CC1", "inhibition": "9.4% (inactive)"}
{"compound": "C=CCn1c(NC)nc2c1c(=O)n(C)c(=O)n2C", "inhibition": "7.03% (inactive)"}
{"compound": "C[C@H]1O[C@@H](CC(=O)O)Cc2c1c(O)c1c(O)cc(-c3cc(=O)c4c(=O)c5c(c(=O)c=4c3=O)C[C@H](CC(=O)O)O[C@@H]5C)c(O)c1c2O", "inhibition": "41.5% (active)"}
{"compound": "O=[N+]([O-])c1cc([N+](=O)[O-])c2cccnc2c1O", "inhibition": "7.12% (inactive)"}
{"compound": "Oc1ccccc1-c1nc2cnccn2c1NCc1ccccc1", "inhibition": "9.33% (inactive)"}
{"compound": "CC1CCCCN1C(=O)CSc1nc(-c2ccccc2)cc(C(F)(F)F)n1", "note": "(configuration not stated)", "inhibition": "12.9% (inactive)"}
{"compound": "Cc1nn(C)cc1S(=O)(=O)N(Cc1ccncc1)C1CC1", "inhibition": "7.77% (inactive)"}
{"compound": "CC1CCc2c(sc3ncnc(SCc4cc(=O)[nH]c5ccccc45)c23)C1", "note": "(configuration not stated)", "inhibition": "13.1% (inactive)"}
{"compound": "Cc1ccc2cc(CN(Cc3cccs3)Cc3nnnn3Cc3ccco3)c(=O)[nH]c2c1", "inhibition": "12.8% (inactive)"}
{"compound": "O=C(NCc1noc(-c2ccccc2)n1)c1cc(-c2ccccn2)n[nH]1", "inhibition": "4.63% (inactive)"}
{"compound": "COc1cc(OC)cc(-n2nnnc2SCC(=O)N2CCN(C)CC2)c1", "inhibition": "10.8% (inactive)"}
{"compound": "O=c1oc2ccccc2cc1-c1csc(Nc2cccc(O)c2)n1", "inhibition": "117% (active)"}
{"compound": "CCOC(=O)c1cnc2[nH]c3ccccc3n2c1=O", "inhibition": "4.64% (inactive)"}
{"compound": "COc1ccccc1CNC(=O)C1CCN(c2cnccn2)CC1", "inhibition": "9.64% (inactive)"}
{"compound": "O=C(CN1N=C(c2ccccc2)Cn2c(cc3sccc32)C1=O)NCC1CCCO1", "note": "(configuration not stated)", "inhibition": "4.16% (inactive)"}
{"compound": "Cc1cc(NC(=O)COC(=O)COc2ccc(Cl)cc2C)c([N+](=O)[O-])cc1C", "inhibition": "5.32% (inactive)"}
{"compound": "c1ccc(-c2cc3c(NCC4COc5ccccc5O4)ncnc3s2)cc1", "note": "(configuration not stated)", "inhibition": "99.7% (active)"}
{"compound": "COc1cc(C)c(CNC(=O)c2cccc(-n3cnnc3)c2)cc1C(C)C", "inhibition": "4.98% (inactive)"}
{"compound": "CC(=O)Nc1cc(C(=O)O)ccc1S(=O)(=O)c1ccc(Cl)cc1", "inhibition": "5.25% (inactive)"}
{"compound": "CCCC(NC(=O)c1csc(C(C)=O)c1)c1ccc2c(c1)OCCO2", "note": "(configuration not stated)", "inhibition": "9.91% (inactive)"}
{"compound": "COc1ccccc1NC(=O)c1sc(NC(=O)c2cccc(C)c2)c(C#N)c1C", "inhibition": "11.9% (inactive)"}
{"compound": "COc1ccccc1OCC(O)Cn1c(=N)n(C)c2ccccc21", "note": "(configuration not stated)", "inhibition": "8.65% (inactive)"}
{"compound": "CCc1cc2cc3c(cc2nc1SCC(=O)Nc1ccccc1Br)OCCO3", "inhibition": "8.66% (inactive)"}
{"compound": "O=c1oc2ccccc2cc1-c1csc(Nc2ccc(O)cc2)n1", "inhibition": "4.13% (inactive)"}
{"compound": "Cc1ccc2nc(-c3ccc(SCC(=O)Nc4cc(C)on4)nc3)[nH]c2c1", "inhibition": "64.2% (active) and 20.1% (inactive)"}
{"compound": "CCc1ccc2nc3sc(C(=O)OC)c(N)c3cc2c1", "inhibition": "11.6% (inactive)"}
{"compound": "CC1CCN(C(=O)CSc2nc3ccccc3n2Cc2ccccc2)CC1", "inhibition": "11.6% (inactive)"}
{"compound": "COc1ccc2[nH]c3ccc(OC)cc3c2c1", "inhibition": "6.17% (inactive)"}
{"compound": "Cc1ccc(SCCC(=O)Nc2cc(C)on2)cc1", "inhibition": "1.47% (inactive)"}
{"compound": "CC(=O)Nc1ccc(-c2csc(NC(=O)Nc3ccccc3)n2)cc1", "inhibition": "55% (active)"}
{"compound": "CCOc1cc(-c2c(C#N)c(N)nc(-c3ccccc3)c2CC)ccc1O", "inhibition": "42.1% (active)"}
{"compound": "Cc1cccc(C(=O)O)c1C[C@@H]1NCC[C@@H]2c3ccccc3N[C@@H]12", "inhibition": "46% (active)"}
{"compound": "COc1ccc(C(c2nnnn2C(C)(C)C)N2CCN(c3ccc(OC)cc3)CC2)cc1", "note": "(configuration not stated)", "inhibition": "10.7% (inactive)"}
{"compound": "CC1(C)CC2CC(C)(CN2C(=O)c2ccc(Cl)cc2)C1", "note": "(configuration not stated)", "inhibition": "13.4% (inactive)"}
